Assay in all cases: DAPPL (digital affinity profiling via proximity ligation, sequencing); 10 mM Tris-HCl pH 7.5, 50 mM NaCl, 1 mM DTT, 4% glycerol, room temperature, 30 min; GST-TFs on glutathione beads, 16-mer random dsDNA library, 0.1% formaldehyde crosslink after washing; high values mean tight binding
Holding throughout (conditions): protein: recombinant; tags: N-terminal GST; dsDNA, one strand shown

For one assay, the target named is T1, ERF (Homo sapiens, UniProt P50548 1-548).
T1 sequence: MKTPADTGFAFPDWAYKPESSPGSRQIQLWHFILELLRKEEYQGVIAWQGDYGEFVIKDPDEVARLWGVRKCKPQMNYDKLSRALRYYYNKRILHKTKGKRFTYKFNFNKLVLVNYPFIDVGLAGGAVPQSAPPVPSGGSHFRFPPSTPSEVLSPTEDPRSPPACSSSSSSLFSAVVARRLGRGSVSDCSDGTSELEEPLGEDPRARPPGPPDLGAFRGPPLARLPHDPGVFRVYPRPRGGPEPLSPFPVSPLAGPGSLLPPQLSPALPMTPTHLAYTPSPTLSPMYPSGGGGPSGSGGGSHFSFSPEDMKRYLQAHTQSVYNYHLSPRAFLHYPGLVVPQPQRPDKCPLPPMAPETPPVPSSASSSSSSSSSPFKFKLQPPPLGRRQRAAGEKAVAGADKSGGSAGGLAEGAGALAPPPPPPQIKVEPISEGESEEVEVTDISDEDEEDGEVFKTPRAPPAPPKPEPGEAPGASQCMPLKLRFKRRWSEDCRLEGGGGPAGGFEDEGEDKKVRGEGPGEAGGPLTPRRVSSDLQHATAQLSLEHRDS
The gist of the method: (§1)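 A tag-only sample was pooled with DNA-barcoded human transcription factors that had been expressed in yeast as GST fusions and captured on glutathione beads. The pools were incubated for 30 min at room temperature with 200 nmole of a random double-stranded 16-mer DNA library in Tris/NaCl/DTT/glycerol buffer, then washed, crosslinked with 0.1% formaldehyde, proximity-ligated (BsaI/T4 ligase, 1 h, 37 °C), PCR-amplified and sequenced on an Illumina NextSeq500. Binding signal is each hexamer's read frequency for a factor divided by its frequency for the tag-only sample.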

The target of a further assay is T2, ETV3L (Homo sapiens, UniProt Q6ZN32 1-361).
T2 sequence: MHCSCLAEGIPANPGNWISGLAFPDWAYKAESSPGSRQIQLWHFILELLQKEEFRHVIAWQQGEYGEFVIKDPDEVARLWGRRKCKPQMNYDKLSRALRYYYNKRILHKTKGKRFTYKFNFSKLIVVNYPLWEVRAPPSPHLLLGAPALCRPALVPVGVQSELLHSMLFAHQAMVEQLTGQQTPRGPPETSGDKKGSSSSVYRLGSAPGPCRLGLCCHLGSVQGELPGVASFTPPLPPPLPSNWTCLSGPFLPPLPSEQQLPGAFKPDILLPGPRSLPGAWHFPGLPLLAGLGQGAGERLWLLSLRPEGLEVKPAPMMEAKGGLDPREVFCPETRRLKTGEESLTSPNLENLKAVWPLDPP
The gist of the method:
as §1

Another assay has as its target T3, ETS2 (Homo sapiens, UniProt P15036 1-469).
T3 sequence: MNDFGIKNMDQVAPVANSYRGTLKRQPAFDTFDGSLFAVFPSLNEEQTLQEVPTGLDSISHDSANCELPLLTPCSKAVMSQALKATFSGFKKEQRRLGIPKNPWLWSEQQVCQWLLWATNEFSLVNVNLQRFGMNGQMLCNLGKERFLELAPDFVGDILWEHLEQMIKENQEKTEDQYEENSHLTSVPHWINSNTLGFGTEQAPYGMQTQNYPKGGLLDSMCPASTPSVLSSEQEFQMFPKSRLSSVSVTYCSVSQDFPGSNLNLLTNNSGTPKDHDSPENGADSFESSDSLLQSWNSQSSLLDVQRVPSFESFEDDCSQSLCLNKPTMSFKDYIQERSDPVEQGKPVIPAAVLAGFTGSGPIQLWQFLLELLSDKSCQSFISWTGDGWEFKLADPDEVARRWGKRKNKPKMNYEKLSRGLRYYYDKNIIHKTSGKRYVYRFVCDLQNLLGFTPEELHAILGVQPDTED
The gist of the method:
as §1

The target in another assay is T4, SPDEF (Homo sapiens, UniProt O95238 1-335).
T4 sequence: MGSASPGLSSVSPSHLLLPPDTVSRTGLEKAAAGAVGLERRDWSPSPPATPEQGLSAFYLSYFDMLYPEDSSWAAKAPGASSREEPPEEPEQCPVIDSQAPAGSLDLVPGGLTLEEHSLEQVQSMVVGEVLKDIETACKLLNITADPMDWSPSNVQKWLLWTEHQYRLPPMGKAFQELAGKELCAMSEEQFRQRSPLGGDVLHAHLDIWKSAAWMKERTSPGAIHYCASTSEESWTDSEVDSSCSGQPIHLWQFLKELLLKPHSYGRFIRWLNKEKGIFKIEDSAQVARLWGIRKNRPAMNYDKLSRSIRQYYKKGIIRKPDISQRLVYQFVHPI
The gist of the method: as §1

The target in a further assay is T5, ETV7 (Homo sapiens, UniProt Q9Y603 1-341).
T5 sequence: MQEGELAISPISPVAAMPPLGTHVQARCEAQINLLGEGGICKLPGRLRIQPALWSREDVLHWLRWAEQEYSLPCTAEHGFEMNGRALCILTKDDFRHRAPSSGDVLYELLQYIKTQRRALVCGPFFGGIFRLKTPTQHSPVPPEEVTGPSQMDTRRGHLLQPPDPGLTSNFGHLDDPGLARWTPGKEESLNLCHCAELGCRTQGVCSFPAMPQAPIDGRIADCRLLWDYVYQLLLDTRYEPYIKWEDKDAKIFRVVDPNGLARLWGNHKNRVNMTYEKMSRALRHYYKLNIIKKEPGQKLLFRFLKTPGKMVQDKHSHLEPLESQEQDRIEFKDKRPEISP
The gist of the method: as §1

Another assay concerns the target T6, ELF5 (Homo sapiens, UniProt Q9UKW6-2 1-255).
T6 sequence: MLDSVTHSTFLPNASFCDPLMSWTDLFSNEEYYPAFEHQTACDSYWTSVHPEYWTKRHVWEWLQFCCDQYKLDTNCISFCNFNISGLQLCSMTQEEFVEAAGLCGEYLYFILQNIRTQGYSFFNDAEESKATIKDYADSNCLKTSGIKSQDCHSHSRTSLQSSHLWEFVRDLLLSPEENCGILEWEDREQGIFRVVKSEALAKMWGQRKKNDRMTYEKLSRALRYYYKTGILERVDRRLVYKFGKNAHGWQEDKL
A digest of the protocol: as §1

For another assay, the target named is T7, ETV3 (Homo sapiens, UniProt P41162-2 1-143).
T7 sequence: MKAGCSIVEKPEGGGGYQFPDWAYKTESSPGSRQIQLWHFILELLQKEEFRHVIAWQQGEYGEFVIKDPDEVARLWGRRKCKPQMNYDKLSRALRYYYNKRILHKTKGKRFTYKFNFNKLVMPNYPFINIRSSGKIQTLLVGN
The gist of the method:
as §1

In the next assay the target is ETV6 (Homo sapiens, UniProt P41212 1-452). A digest of the protocol: as §1
ETV6, sequence (P41212 whole entry): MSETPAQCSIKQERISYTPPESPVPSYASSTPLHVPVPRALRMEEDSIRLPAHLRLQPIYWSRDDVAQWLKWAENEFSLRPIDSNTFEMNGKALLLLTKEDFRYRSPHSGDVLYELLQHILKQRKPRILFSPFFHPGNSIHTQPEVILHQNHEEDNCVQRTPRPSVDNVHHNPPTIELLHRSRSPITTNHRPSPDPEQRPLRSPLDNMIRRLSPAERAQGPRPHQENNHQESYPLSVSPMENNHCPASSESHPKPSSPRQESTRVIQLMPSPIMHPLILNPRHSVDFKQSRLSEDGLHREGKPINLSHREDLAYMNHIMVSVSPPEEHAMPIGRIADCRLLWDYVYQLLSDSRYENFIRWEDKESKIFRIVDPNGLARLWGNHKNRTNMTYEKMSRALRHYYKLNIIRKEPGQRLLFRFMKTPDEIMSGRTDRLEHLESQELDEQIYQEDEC

Take GCTGCT: the binding signal is 1.11 fold enrichment (6-mer frequency, TF over GST control) with ERF; 1.43 fold enrichment (6-mer frequency, TF over GST control) with ETV3L; 1.43 fold enrichment (6-mer frequency, TF over GST control) in the assay with ETS2; 1.21 fold enrichment (6-mer frequency, TF over GST control) with SPDEF; 1.21 fold enrichment (6-mer frequency, TF over GST control) in the assay with ETV7; 1.23 fold enrichment (6-mer frequency, TF over GST control) in the assay with ELF5. In addition, the binding signal was 1.2 fold enrichment (6-mer frequency, TF over GST control) with ETV3 and 1.27 fold enrichment (6-mer frequency, TF over GST control) with ETV6.

On to ACTCCA, for which the binding signal with ERF is 1.26 fold enrichment (6-mer frequency, TF over GST control); with ETV3L it was 1.11 fold enrichment (6-mer frequency, TF over GST control); with ETS2, 1.28 fold enrichment (6-mer frequency, TF over GST control); with SPDEF, 1.16 fold enrichment (6-mer frequency, TF over GST control); with ETV7, 1.18 fold enrichment (6-mer frequency, TF over GST control); in the assay with ELF5 it was 1.14 fold enrichment (6-mer frequency, TF over GST control). Also, the binding signal was 1.17 fold enrichment (6-mer frequency, TF over GST control) with ETV3 and 1.13 fold enrichment (6-mer frequency, TF over GST control) with ETV6.

On to GGTTCC, for which the binding signal in the assay with ERF is 1.35 fold enrichment (6-mer frequency, TF over GST control); in the assay with ETV3L it was 1.46 fold enrichment (6-mer frequency, TF over GST control); with ETS2, 1.59 fold enrichment (6-mer frequency, TF over GST control); with SPDEF, 1.84 fold enrichment (6-mer frequency, TF over GST control); with ETV7, 1.47 fold enrichment (6-mer frequency, TF over GST control); with ELF5, 1.75 fold enrichment (6-mer frequency, TF over GST control). The binding signal is 1.71 fold enrichment (6-mer frequency, TF over GST control) with ETV3 and 1.55 fold enrichment (6-mer frequency, TF over GST control) in the assay with ETV6.

As to GAAATT, the binding signal was 1.36 fold enrichment (6-mer frequency, TF over GST control) with ERF; 1.34 fold enrichment (6-mer frequency, TF over GST control) with ETV3L; 1.35 fold enrichment (6-mer frequency, TF over GST control) with ETS2; 1.25 fold enrichment (6-mer frequency, TF over GST control) in the assay with SPDEF; 1.2 fold enrichment (6-mer frequency, TF over GST control) in the assay with ETV7; 1.51 fold enrichment (6-mer frequency, TF over GST control) in the assay with ELF5. For the same sequence, the binding signal in the assay with ETV3 is 1.32 fold enrichment (6-mer frequency, TF over GST control); with ETV6, 1.41 fold enrichment (6-mer frequency, TF over GST control).

Take CCGGCA: the binding signal in the assay with ERF is 1.28 fold enrichment (6-mer frequency, TF over GST control); with ETV3L, 1.47 fold enrichment (6-mer frequency, TF over GST control); with ETS2 it was 1.43 fold enrichment (6-mer frequency, TF over GST control); with SPDEF, 1.67 fold enrichment (6-mer frequency, TF over GST control); with ETV7, 1.27 fold enrichment (6-mer frequency, TF over GST control); in the assay with ELF5 it was 1.51 fold enrichment (6-mer frequency, TF over GST control). For the same sequence, the binding signal is 1.45 fold enrichment (6-mer frequency, TF over GST control) in the assay with ETV3 and 1.61 fold enrichment (6-mer frequency, TF over GST control) in the assay with ETV6.

With ACTCAT, the binding signal with ERF was 1.39 fold enrichment (6-mer frequency, TF over GST control); with ETV3L, 1.26 fold enrichment (6-mer frequency, TF over GST control); in the assay with ETS2, 1.29 fold enrichment (6-mer frequency, TF over GST control); with SPDEF, 1.24 fold enrichment (6-mer frequency, TF over GST control); in the assay with ETV7 it was 1.27 fold enrichment (6-mer frequency, TF over GST control); with ELF5, 1.32 fold enrichment (6-mer frequency, TF over GST control). Moreover, the binding signal is 1.3 fold enrichment (6-mer frequency, TF over GST control) in the assay with ETV3 and 1.31 fold enrichment (6-mer frequency, TF over GST control) with ETV6.

With GTCCCG, the binding signal was 1.22 fold enrichment (6-mer frequency, TF over GST control) in the assay with ERF; 1.3 fold enrichment (6-mer frequency, TF over GST control) in the assay with ETV3L; 1.22 fold enrichment (6-mer frequency, TF over GST control) in the assay with ETS2; 1.34 fold enrichment (6-mer frequency, TF over GST control) with SPDEF; 1.19 fold enrichment (6-mer frequency, TF over GST control) in the assay with ETV7; 1.23 fold enrichment (6-mer frequency, TF over GST control) with ELF5. Moreover, the binding signal in the assay with ETV3 was 1.32 fold enrichment (6-mer frequency, TF over GST control); in the assay with ETV6, 1.13 fold enrichment (6-mer frequency, TF over GST control).

TCCACT: the binding signal is 1.42 fold enrichment (6-mer frequency, TF over GST control) in the assay with ERF; 1.49 fold enrichment (6-mer frequency, TF over GST control) with ETV3L; 1.45 fold enrichment (6-mer frequency, TF over GST control) with ETS2; 1.37 fold enrichment (6-mer frequency, TF over GST control) in the assay with SPDEF; 1.4 fold enrichment (6-mer frequency, TF over GST control) with ETV7; 1.42 fold enrichment (6-mer frequency, TF over GST control) in the assay with ELF5. Further, the binding signal with ETV3 was 1.41 fold enrichment (6-mer frequency, TF over GST control); with ETV6 it was 1.39 fold enrichment (6-mer frequency, TF over GST control).

The values above are taken from publication PMC7862700, “An all-to-all approach to the identification of sequence-specific readers for epigenetic DNA modifications on cytosine”.
